# DT40 TDP1 no CPT – qHTS for Inhibitors of human tyrosyl-DNA phosphodiesterase 1 (TDP1): qHTS in cells in absence of CPT; DT40 Tdp1-/- hTDP1 cells, no CPT, ATP luminescence, 48 h; Potency, µM (doses to about 46.2 µM), for inactives: at the top dose activity change, negative = growth inhibition, actives largely listed as inhibitors; 15% of 420,000 active; also: potency is read from the fitted curve at half-maximal effect; nearly all actives have a fitted effect of over 55% in size
#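 Chicken DT40 Tdp1-/- cells stably complemented with human TDP1 were seeded at 400 cells/well with DMSO in place of 20 nM camptothecin. After compound pinning, cells grew at least 48 hr at 37 °C; viability read by CellTiter-Glo luminescence.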
# IL1B secr inh – inflammasome signaling inhibition, IL-1 beta readout. THP-1 LPS/ATP IL-1B secretion, AlphaLISA, 16 h; active compounds read low. activity change, % at 57.5 µM. 4.7% of 360,000 active; in the data active = activity change below about -50%; inconclusive = mostly about -30% to -49%
#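 Secreted IL-1B measured by AlphaLISA bead assay after 16 h compound exposure of THP-1 cells; compounds (final up to 57.5 uM) added 1 h before LPS (250 ng/mL) and ATP (1.25 mM) stimulation; lower signal means less secretion.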
# DT40 TDP1 CPT – growth inhibition of DT40 Tdp1-/-;hTDP1 cells with camptothecin (screen for TDP1 inhibitors). chicken DT40 Tdp1-/-;hTDP1 cells + 20 nM CPT, ATP luminescence, 48 h. Potency, µM (highest dose often 46.2 µM), without a hit: at the highest dose activity change, negative = growth inhibition, actives largely listed as inhibitors. 12% of 420,000 active. AID 686979; also: potency is read from the fitted curve at half-maximal effect; nearly all actives have a fitted effect of over 55% in size
#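 Chicken DT40 Tdp1-/- cells complemented with human TDP1, 400 cells/well, exposed to compounds plus 20 nM camptothecin for at least 48 h at 37 C; viability read as ATP content by CellTiter-Glo luminescence.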
# HT1080NT lethal – kills 2HG-producing HT-1080-NT fibrosarcoma cells; 1.6% of 360,000 active; Potency, µM (titrated, usually from 46.1 µM), inactives show at the top dose activity, negative = less viability, hits mostly cytotoxic; AID 686970; HT-1080-NT fibrosarcoma viability, CellTiter-Glo ATP luminescence, 48 h;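 also: NT is the 2HG producing partner of a matched IDH1 knockdown line; potency is read from the fitted curve at half-maximal effect; 0% = DMSO-treated cells and -100% = media-only wells without cells; nearly all actives have a fitted effect of over 55% in size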
#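 Toxicity toward the 2HG-producing NT line was scored as %Activity, normalised to DMSO and no-cell wells, from CellTiter-Glo luminescence after 48 hours' treatment.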
# HT1080 IDH1KD tx – HT-1080 IDH1 knockdown cell toxicity (counter line). Potency, µM (highest dose often 46.1 µM), for inactives: at the highest dose activity, negative = toxicity, most hits filed as cytotoxic. AID 686971. HT-1080 IDH1 knockdown viability, ATP luminescence, 48 h. 2% of 360,000 active;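 also: potency is read from the fitted curve at half-maximal effect; 0% = DMSO wells and -100% = cell-free medium wells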
#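 Using the IDH1-knockdown HT-1080 line run in the same batch and compound series as the NT line, viability after 48 h at 37 °C was determined by CellTiter-Glo luminescence and expressed as % activity.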
# Numbers without * were called inactive; i = inactive; ? = inconclusive; · = no result shown; [ ] = remark or other dose. A selection: hits, their analogues and other compounds. The true share with any hit is near 19%. Unless noted, calls follow the shape of the dose curve; as a rule, active = well fitted curve in the direction sought with a large enough effect; inconclusive = small, poorly fitted or top-dose-only effect, or another doubt; inactive = no such curve, though single readings can be large; an effect the other way counts as inactive or inconclusive. Unless noted, % is scaled to controls: 0 for no effect and ±100 for the full control effect.
SMILES,DT40 TDP1 no CPT,IL1B secr inh,DT40 TDP1 CPT,HT1080NT lethal,HT1080 IDH1KD tx
COc1ccc(NC(=S)NNC(=S)Nc2cccc(C(F)(F)F)c2)cc1,6.5µM*,?,5.8µM*,-25%,?
Cc1cc(-c2ccc(C)c(S(=O)(=O)N3CCN(C(=O)c4ccco4)CC3)c2)on1,9%,-15,2%,-6%,3%
C#CCOCCOCCOCCNc1nc(N2CCN(C(=O)Cn3cc(CCO)nn3)CC2)nc(N2CCN(C(=O)[C@H](CCCCN)n3cc(CC(C)O)nn3)CC2)n1 (some centres not stated),15%,36,4%,9%,5%
Cc1ccc(C)c(N2CCN(C(=O)C3CCN(S(=O)(=O)c4c(C)noc4C)CC3)CC2)c1,8.2µM*,?,10µM*,-25%,18µM*
c1ccc2sc(C3CCN(Cc4nnnn4Cc4ccc5c(c4)OCO5)CC3)nc2c1,18µM*,-4,?,-3%,-4%
CCOC(=O)CNC(=S)N(Cc1ccco1)Cc1ccccc1Cl,7%,-14,?,8%,-2%
O=C(CN1CCN(Cc2ccccc2)CC1)Nc1cccc(Cl)c1Cl,21µM*,-19,?,3%,3%
Cc1nn(-c2ccccc2)c(N)c1C(c1ccccc1)c1c(C)nn(-c2ccccc2)c1N,-26%,-6,?,3%,0%
COc1ccc(CNC2CCSc3ccccc32)cc1OC (configuration not stated),?,?,?,-20%,-6%
COc1ccccc1NC(=O)Nc1nc(C(N)CCc2ccccc2)cs1 (configuration not stated),13µM*,-29,?,23µM*,?
O=C(Cc1c[nH]c2ccccc12)N/N=C/c1ccccc1O,?,156,16µM*,-27%,-6%
Cc1cc(O)ccc1-c1cc(C(=O)NCc2ccc(F)cc2)[nH]n1,-24%,32,?,?,?
CCOC(=O)[C@]12CCC=C1N(CCC1=CCCCC1)C(=O)[C@H](CC(=O)NCCc1ccccc1OC)C2,?,-1,?,2%,5%
Cc1ccc(NS(=O)(=O)c2ccccc2[N+](=O)[O-])cc1C,6%,21,?,-1%,3%
CSc1nnc(NC(=O)c2nc(S(=O)(=O)Cc3cccc(C)c3)ncc2Cl)s1,8.2µM*,-102*,8.2µM*,?,21µM*
COc1cc(CNC(=O)c2ccc(NC(=O)N3CCCCc4ccccc43)cc2)cc(OC)c1OC,10µM*,·,18µM*,·,·
CC(C)NC(=O)c1ccc(NC(=O)N2CCCCc3ccccc32)cc1,?,·,-21%,·,·
C=CCOc1ccccc1CNc1ccc2[nH]c(=O)[nH]c2c1,21µM*,23,?,5%,4%
COC/C=C/C1=CC2=CC(=O)C(C)(OC(=O)c3cnc4ccccc4n3)C(=O)C2=CN1Cc1ccc(OC)cc1 (configuration not stated),?,-60*,23µM*,-6%,0%
CCOc1ccccc1NC(=O)CSc1cn(CC(=O)N2CCCCCC2)c2ccccc12,26µM*,·,?,·,·
Cc1nc2c(c(=O)n1CCC1=CCCCC1)c1nc3ccccc3nc1n2/N=C/c1ccccc1,?,-21,?,2%,12%
CCc1cc(C(=O)N/N=C/c2ccc(O)cc2O)c2ccccc2n1,?,131,8.2µM*,?,?
C#CCOCCOCCOCCNc1nc(N2CCN(C(=O)CCCCCCCCCCNC(=O)Cn3cc(CCCCCN)nn3)CC2)nc(N2CCN(C(=O)CCCCCCCCCCNC(=O)[C@H]([C@@H](C)CC)n3cc(CCCCN=C(N)N)nn3)CC2)n1,?,-110*,21µM*,?,?
Cc1c(Cl)cnc(NC(=O)COC(=O)c2cccc(S(=O)(=O)N3CCOCC3)c2)c1Cl,-3%,14,-1%,1%,2%
N#CCc1nn(-c2ccccc2)c2ncnc(N)c12,-25%,0,-14%,3%,0%
SMILES,DT40 TDP1 no CPT,IL1B secr inh,DT40 TDP1 CPT,HT1080NT lethal,HT1080 IDH1KD tx
CC(C)OC(=O)c1ccc(N2CCN(c3ccccc3F)CC2)nc1,18µM*,19,?,-17%,-20%
c1ccc(CCc2nc3ccccc3[nH]2)cc1,?,-22,-23%,13%,-1%
CCCCc1c(-c2ccccc2F)ncn1CCc1ccccc1OC,16µM*,-59*,26µM*,?,?
Fc1ccc2nc(N3CCCC3)sc2c1,3%,28,7%,2%,5%
CC(=O)c1ccc(NC(=O)CSc2cn(CC(=O)N3CCCCC3)c3ccccc23)cc1,21µM*,·,?,·,·
CC(C)C(=O)NCCc1nc2ccccc2n1CCOc1ccccc1,?,10,-28%,-2%,5%
CON(C)S(=O)(=O)c1cccc(C(=O)Nc2cccc(S(=O)(=O)NC3=NCCCCC3)c2)c1,?,-7,?,-2%,-2%
Cc1ccc(OCC(O)Cn2c(=N)n(CCN3CCOCC3)c3ccccc32)cc1 (configuration not stated),23µM*,?,?,-21%,-13%
COc1ccc(CCC(=O)Nc2nnc(C)s2)cc1,-20%,·,?,23%,8%
Cc1nn(-c2ccccc2)c(Cl)c1/C=C/C(=O)c1ccccc1,?,-95*,?,?,?
NC(=S)Cc1ccccc1Cl,-21%,-3,19%,0%,-1%
COc1ccc(NC(=O)C(=O)NCCC2CCCCN2S(=O)(=O)c2ccc(F)cc2)cc1 (configuration not stated),10µM*,-7,21µM*,?,-57%
CCn1c(C)cc(/C=C2/SC(=O)N(CC(=O)N3CCCC3)C2=O)c1C,-24%,-13,-4%,6%,0%
O=C(NCc1ccc(F)cc1)C(C(=O)NCc1ccc(F)cc1)c1ncc(C(F)(F)F)cc1Cl,-3%,3,-9%,0%,-1%
Cc1ccc(/C=C/C(=O)Nc2ccccc2C(N)=O)o1,10µM*,·,?,·,·
O=C(NNc1c2ccccc2nc2ccccc12)c1ccc(O)cc1O,16µM*,-51*,?,?,?
COc1cccc(NC(=S)NC2CC3CCCC(C2)N3CC(C)C)c1 (configuration not stated),16µM*,-16,?,12%,1%
COc1cccc(OCC(O)CN2CCN(C(c3ccccc3)c3ccccc3)CC2)c1 (configuration not stated),13µM*,-7,?,-10%,-12%

# Source: PubChem (National Center for Advancing Translational Sciences (NCATS))
